In PubChem BioAssay (NCATS) one finds Potency data, which are given here for 18 molecules.

The structures appear in SMILES notation. Results filed as inconclusive are left out. Entries that show only a call come without a potency. The source made the active and inactive calls. Calls follow the shape of the dose curve; as a rule, active = well fitted inhibition curve with a large enough effect; inconclusive = small, poorly fitted or top-dose-only effect; inactive = flat fitted curve, though single readings scatter.
Potency is read from the fitted curve at half-maximal effect.

The subject of this assay is Zika virus NS2B-NS3 protease. Put plainly: Primary screen GU AMC qHTS for Zika virus inhibitors (AID 1347154). Also: nearly all actives have a fitted effect of over 70% in size. To be noted: Zika NS2B-NS3 unlinked protease, AMC fluorogenic substrate; series mostly up to 54.1 µM. In short, it runs like this:
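Fluorogenic AMC-substrate cleavage by noncovalent NS2B-NS3 protease complex (25 nM, pH 8.0 Tris buffer with Tween 20) followed for 15 minutes at room temperature (~20% conversion). Percent inhibition from ex340/em450 signal change, fitted by 4-parameter Hill equation.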
In general terms: Quantitative high-throughput screening tests each substance at several concentrations.
Take `O=C(CS(=O)Cc1ccco1)NCC=CCOc1cc(CN2CCCCC2)ccn1` (stereo not drawn): the Potency entry is “inactive”.

As for `COC1=C(OC)C(=O)C(CCCCCCCCCCO)=C(C)C1=O`, the Potency result is “inactive”.

As for `CCCc1cc(=O)[nH]c(=S)[nH]1`, the Potency entry is “inactive”.

Consider `N=C(N=C(N)N)N1CCOCC1`, for which the Potency result was “inactive”.

On to `Cc1ccc(C)c(OCCCC(C)(C)C(=O)O)c1`, for which the Potency result was “inactive”.

Take `CN(c1nccc(=O)[nH]1)C1CCN(c2nc3ccccc3n2Cc2ccc(F)cc2)CC1`: the Potency result is “inactive”.

With `CCCCN(CCCC)CCC(O)c1cc2c(Cl)cc(Cl)cc2c2cc(C(F)(F)F)ccc12` (stereo not drawn), the Potency entry was “inactive”.

In the case of `CN(C)C(=O)COC(=O)Cc1ccc(OC(=O)c2ccc(N=C(N)N)cc2)cc1`, the Potency entry is “inactive”.

Turning to `COc1c(O)cc2c(c1O)[C@@H]1O[C@H](CO)[C@@H](O)[C@H](O)[C@H]1OC2=O`, the Potency entry is “inactive”.

With `CC(C)c1ccc2oc3nc(N)c(C(=O)O)cc3c(=O)c2c1`, the Potency was 15.8 µM (active).

On to `CCCCCCCCOc1ccccc1C(=O)Nc1ccc(C(=O)OCC[N+](C)(CC)CC)cc1`, for which the Potency result is “inactive”.

`CC1=C(C(=O)O)N2C(=O)[C@@H](NC(=O)[C@H](N)C3=CCC=CC3)[C@H]2SC1`: the Potency entry is “inactive”.

On to `O=c1cc(N2CCOCC2)oc2c(-c3ccccc3)cccc12`, for which the Potency result is “inactive”.

For the molecule `COCCCN1CCC(NC(=O)c2cc(Cl)c(N)c3c2OCC3)CC1`, the Potency entry was “inactive”.

Consider `CCOC(=O)c1c(C)n(C)c2ccc(O)cc12`, for which the Potency result is “inactive”.

On to `Nc1cc(C(Cl)=C(Cl)Cl)c(S(N)(=O)=O)cc1S(N)(=O)=O`, for which the Potency entry is “inactive”.

For the molecule `Cc1nc2n(c(=O)c1CCN1CCC(c3noc4cc(F)ccc34)CC1)CCCC2`, the Potency result was “inactive”.

Turning to `Oc1ccc(OCc2ccccc2)cc1`, the Potency result is “inactive”.
